Screening data deposited in PubChem BioAssay by National Center for Advancing Translational Sciences (NCATS).
Hits are enriched below; roughly 3.5% of the tested compounds scored in any of these assays.
JMJD2E inh = JMJD2E (human) inhibition | AID 2147 | B2RXH2 | 1.6% of 230,000 active | JMJD2E catalytic domain, FDH-coupled NADH fluorescence (FDH is formaldehyde dehydrogenase) | Potency, µM (highest dose often 57.1 µM), most hits filed as inhibitors; active means well fitted inhibition curve with a large enough effect, not every such curve was filed as active; inconclusive means small, poorly fitted or top-dose-only effect, or another doubt; inactive means no such curve, though single readings can be large or run the other way; further: nearly all actives have a fitted effect of over 50% in size
Target sequence (B2RXH2 1-337 limits assumed): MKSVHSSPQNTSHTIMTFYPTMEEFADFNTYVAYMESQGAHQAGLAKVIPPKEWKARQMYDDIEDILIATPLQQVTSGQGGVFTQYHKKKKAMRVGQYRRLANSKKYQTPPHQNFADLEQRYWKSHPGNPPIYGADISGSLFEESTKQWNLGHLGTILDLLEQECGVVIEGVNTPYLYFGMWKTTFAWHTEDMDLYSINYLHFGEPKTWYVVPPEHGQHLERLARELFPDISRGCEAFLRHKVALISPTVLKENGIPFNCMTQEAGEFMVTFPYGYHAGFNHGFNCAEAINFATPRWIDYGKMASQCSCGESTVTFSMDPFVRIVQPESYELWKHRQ
TexasRed fluor = alters Texas Red total fluorescence, flagging assay interference; TRb/SRC2 Texas Red total fluorescence interference; 0.29% of 280,000 active; AID 1479; Potency, µM (titrated, usually from 106 µM); active means well fitted curve in either direction with a large enough effect; inconclusive means small, poorly fitted or top-dose-only effect
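Human TRb ligand-binding domain at 0.6 uM with 20 nM Texas Red SRC2 peptide in Tris buffer containing 1 uM T3 and 5% DMSO, incubated with compound 5 h at ambient temperature. Total fluorescence (555/632 nm) calculated as parallel + 2 × perpendicular.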
Tau FP inhib = blocks human tau fibril formation measured by polarization; 0.39% of 280,000 active; P10636; K18 P301L tau heparin fibrillization, Alexa594 FP, 6 h; Potency, µM (series often up to 57.7 µM), hits mostly inhibitors; further: nearly all actives have a fitted effect of over 55% in size
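Quantitative HTS format: compounds meet 15 uM recombinant K18 P301L tau and Alexa 594-tau tracer in 100 mM sodium acetate pH 7; 20 uM heparin triggers fibrillization at 37 C over 6 hr; FP gives the signal.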
TRb SRC2 PPI = TRbeta-SRC2 interaction inhibition. AID 1469. TRbeta-SRC2 peptide binding, fluorescence polarization; receptor liganded with 1 µM T3. 0.065% of 280,000 active. Potency, µM (doses to about 106 µM), most hits filed as inhibitors. P10828; further: nearly all actives have a fitted effect of over 50% in size
Target sequence (P10828 whole entry, looked up): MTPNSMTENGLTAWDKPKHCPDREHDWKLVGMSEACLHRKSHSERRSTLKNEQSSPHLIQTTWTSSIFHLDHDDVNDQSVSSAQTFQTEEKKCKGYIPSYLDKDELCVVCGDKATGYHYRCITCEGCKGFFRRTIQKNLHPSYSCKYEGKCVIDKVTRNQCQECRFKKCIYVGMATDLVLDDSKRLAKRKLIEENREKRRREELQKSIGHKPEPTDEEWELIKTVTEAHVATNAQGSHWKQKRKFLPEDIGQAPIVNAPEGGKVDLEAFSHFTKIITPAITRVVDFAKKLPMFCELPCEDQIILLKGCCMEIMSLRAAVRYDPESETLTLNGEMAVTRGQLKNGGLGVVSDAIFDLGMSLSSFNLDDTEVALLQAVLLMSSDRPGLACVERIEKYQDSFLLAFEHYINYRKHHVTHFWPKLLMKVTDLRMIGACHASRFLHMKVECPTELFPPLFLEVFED
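Quantitative HTS by FP: 0.6 uM TRb LBD, 20 nM labeled SRC2 20-mer, 1 uM T3, 5% DMSO; 5 hr ambient incubation; % activity per concentration and potencies from concentration series.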
Tau ThT inhib = blocks human tau fibril formation measured by thioflavin T; AID 1460; Potency, µM (series often up to 57.4 µM), actives largely listed as inhibitors; P10636; 2.1% of 270,000 active; recombinant tau K18 P301L, heparin-induced fibrillization, ThT fluorescence; further: nearly all actives have a fitted effect of over 55% in size
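In this qHTS, human K18 P301L tau is incubated with compound and heparin for 6 hr at 37 C, and Thioflavin T fluorescence then reports fibril load.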
Tau fluor cs = counter-screen for tau fibril formation inhibitors; Potency, µM (series often up to 57.7 µM); 0.93% of 280,000 active; AID 1463; tau K18 P301L (four-repeat tau fragment) Alexa594 fluorescence, heparin fibrillization; further: nearly all actives have a fitted effect of over 55% in size
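Human K18 P301L tau (15 uM unlabeled plus 0.24 uM Alexa 594-labeled, final) in 100 mM sodium acetate pH 7 was mixed with compound and 20 uM heparin and incubated 6 hr at 37 C.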
Each line names hits and unclear results; the compound was inactive in the other large screens; [ ] = another dose, or the depositor's remark. Unless noted, the call rests on the fitted dose curve; in most records, active means well fitted curve in the direction sought with a large enough effect; inconclusive means small, poorly fitted or top-dose-only effect, or another doubt; inactive means no such curve, though single readings can be large; an effect the other way counts as inactive or inconclusive.

O=[N+]([O-])c1cc(S(=O)(=O)C(F)(F)F)ccc1Sc1nc2ccccc2[nH]1	Tau ThT inhib 25.1µM, Tau fluor cs 12.6µM[quencher]
COC(=O)NC(CC(C)=O)c1ccco1 (stereo unspecified)	none (no result: JMJD2E inh)
CCOc1ccccc1NC1=C(Cl)C(=O)N(Cc2ccccc2)C1=O	Tau ThT inhib inconclusive
COc1ccc(NC(=O)CNC(=O)Cn2c(C)cc3ccccc3c2=O)c(OC)c1	JMJD2E inh inconclusive, Tau ThT inhib inconclusive
C[C@@H]1Cc2c(O)c(O)cc(O)c2C(=O)O1	JMJD2E inh 2µM, Tau FP inhib 25µM, Tau ThT inhib 32µM
COc1ccc(CCNCc2ccc3c(c2)n(C)c(=O)n3C)cc1OC	TexasRed fluor 89.1µM[quencher] (no result: JMJD2E inh)
Cc1cccc(NC(=O)CSc2nc3ccc(NC(=O)c4cccs4)cc3s2)c1	Tau FP inhib inconclusive, Tau fluor cs inconclusive (no result: JMJD2E inh)
Cc1ccc2nc(-c3ccc(NC(=O)COc4ccc(Br)cc4Br)cc3)sc2c1	TexasRed fluor 0.32µM[quencher], Tau ThT inhib inconclusive (no result: JMJD2E inh)
CN(CC(=O)NCc1ccc(F)cc1)S(=O)(=O)c1ccc2[nH]c3c(c2c1)CCCC3	TexasRed fluor 18µM[quencher], Tau fluor cs inconclusive (no result: JMJD2E inh)
O=C(c1ccccc1F)N1CCN(c2ccc([N+](=O)[O-])c(NCC3CCCO3)c2)CC1 (stereo unspecified)	Tau ThT inhib inconclusive
COc1cccc(NC(=O)CSc2nc3ccc(NC(=O)c4cccs4)cc3s2)c1	Tau FP inhib 7.9µM, Tau fluor cs 7.1µM[quencher] (no result: JMJD2E inh)
CCOC(=O)c1cnc2cc3c(cn2c1=O)CCCC3	JMJD2E inh inconclusive
C=CCOC(=O)C1=C(C)NC(=O)NC1/C=C/c1ccccc1 (stereo unspecified)	none
Cc1ccc2scc(N3CCN(c4cccc(C(F)(F)F)c4)CC3)c(=O)c2c1	Tau ThT inhib inconclusive (no result: JMJD2E inh)
Cc1cc(Nc2cccc(Cl)c2)nc2ccc(NC(=O)c3ccc(F)cc3Cl)cc12	Tau FP inhib inconclusive, Tau ThT inhib inconclusive, Tau fluor cs 4.47µM[quencher] (no result: JMJD2E inh)
COc1cc(/C=C/C(=O)c2ccc(NS(=O)(=O)c3ccc(C)cc3)cc2)cc(OC)c1O	JMJD2E inh inconclusive, Tau ThT inhib 11.2µM, Tau fluor cs 14.1µM[quencher]
CCc1ccc(NC(=O)Cn2ncc3c(C)n(Cc4cccc(Cl)c4)c(C)c3c2=O)cc1	none (no result: JMJD2E inh)
Cc1ccc(C)c(N=Nc2nc3ccccc3n2C)c1	Tau ThT inhib 5.62µM, Tau fluor cs inconclusive
COc1ccc2c(c1)Sc1ccccc1N2	Tau ThT inhib 10µM, Tau fluor cs 10µM[quencher]
O=C(Nc1ccc(Cl)cc1)c1ccc2c(c1)N(Cc1ccccc1)C(=O)c1ccccc1S2(=O)=O	Tau FP inhib inconclusive, Tau fluor cs inconclusive (no result: JMJD2E inh)
COc1ccc2nc(NC(=O)c3cc(=O)c4ccccc4o3)sc2c1	Tau ThT inhib 0.891µM (no result: JMJD2E inh)
N#Cc1c(NC(=O)CCC(=O)O)sc2c1CCCCC2	JMJD2E inh inconclusive, Tau FP inhib inconclusive, Tau ThT inhib 20µM
CCCCC1=CC2=C(c3ccco3)C(=O)C(C)(OC(=O)c3ccc(Cl)nc3)C(=O)C2=CO1 (stereo unspecified)	none
CCOC(=O)c1ccc(Nc2cc(C)nc3ncnn23)cc1	none
Cc1cc(C)cc(NC(=O)Nc2ccc3c(c2)N(C)C(=O)CS3)c1	Tau FP inhib inconclusive, Tau fluor cs 11µM[quencher]
O=C1Nc2ccc(Cl)cc2C12Nc1ccccc1-c1nnc(SCc3ccccc3F)nc1O2 (stereo unspecified)	none
COc1ccc(-c2nc3ccc(NS(=O)(=O)c4ccc(C)cc4)cc3o2)cc1	Tau fluor cs 16µM[quencher] (no result: JMJD2E inh)
O=C1c2ccccc2C(=O)C12OC2c1ccc(Cl)cc1Cl (stereo unspecified)	TexasRed fluor inconclusive, Tau FP inhib inconclusive, TRb SRC2 PPI inconclusive, Tau ThT inhib 10µM, Tau fluor cs inconclusive
Cc1cc(C(=O)N/N=C/c2c(C)[nH]c3ccccc23)n[nH]1	Tau FP inhib inconclusive, Tau fluor cs inconclusive (no result: Tau ThT inhib)
CC(C)CCOC(=O)C1C(c2ccccc2)C(C(=O)O)C1c1ccccc1 (stereo unspecified)	none
Cc1ccc(-c2nc(Nc3ccc(N4CCOCC4)cc3)c3ccccc3n2)cc1	Tau FP inhib inconclusive, Tau ThT inhib 16µM, Tau fluor cs 4µM[quencher]
CC1=[N+](C)c2c(ccc3cccnc23)C1(C)C	JMJD2E inh inconclusive, TexasRed fluor 11.2µM[fluorescent], Tau FP inhib inconclusive, TRb SRC2 PPI 25.1µM, Tau ThT inhib 7.08µM, Tau fluor cs 7.08µM[fluorescent]
Cc1ccc(-c2nc(-c3cc4cccc(OCc5cccc(C)c5)c4oc3=O)no2)cc1	Tau ThT inhib inconclusive (no result: JMJD2E inh)
Cc1ccc(C(=O)N2CCN(c3ccc([N+](=O)[O-])c(NCc4cccnc4)c3)CC2)cc1	Tau ThT inhib 13µM
CCCCN(CC)CCCNC(=O)CC1Nc2ccccc2NC1=O (stereo unspecified)	JMJD2E inh inconclusive
CC(=O)c1ccc(-c2ccccc2[C@H]2[C@H]3C=CC[C@@H](C)[C@@H]3C(=O)N2Cc2ccccc2)cc1	none
C/C(=N\Nc1nc2ccccc2[nH]1)c1cc2ccccc2o1	Tau FP inhib inconclusive, Tau ThT inhib 14.1µM, Tau fluor cs inconclusive
O=[N+]([O-])c1ccc(NNC(=S)Nc2ccc(F)cc2)cc1	Tau ThT inhib 13µM, Tau fluor cs inconclusive
Cc1ccccc1NC(=O)Cn1c(=O)n(CCc2ccccc2)c(=O)c2sc3ccccc3c21	none (no result: JMJD2E inh)
CCSc1ncc(/C=N/Nc2ccc([N+](=O)[O-])cc2)n1C	Tau ThT inhib 0.89µM, Tau fluor cs inconclusive
CCn1c(C)c(C(C)=O)c(N2CCN(c3ccc(OC)cc3)CC2)nc1=S	Tau FP inhib inconclusive, Tau ThT inhib 28µM
COc1ccc2cc3[n+](cc2c1OC)CCc1cc2c(cc1-3)OCO2	Tau ThT inhib 17.8µM
Nc1cc(-c2ccc(Cl)cc2)nn1S(=O)(=O)c1cccc2nsnc12	Tau ThT inhib inconclusive, Tau fluor cs 17.8µM[quencher]
Cc1ccc(C(=O)NNC(=S)Nc2cccc3ccccc23)s1	Tau FP inhib inconclusive, Tau ThT inhib 13µM
CCOC(=O)c1c(-c2ccccc2)csc1NC(=O)c1cc(-c2cccc(Cl)c2)on1	none (no result: JMJD2E inh)
COc1cc(C=C2C(=O)OC(c3ccccc3)OC2=O)cc(Br)c1O (stereo unspecified)	none
CC(=O)[C@]1(O)Cc2c(O)c3c(c(O)c2[C@@H](O[C@H]2C[C@H](N)[C@H](O)[C@H](C)O2)C1)C(=O)c1c(O)cccc1C3=O	TexasRed fluor 45µM[fluorescent], Tau FP inhib 25µM, TRb SRC2 PPI 22µM, Tau ThT inhib 4.5µM, Tau fluor cs inconclusive (no result: JMJD2E inh)
CS(=O)(=O)c1ccc(Sc2nc3ccccc3[nH]2)c([N+](=O)[O-])c1	none
CCSc1nnc(NC(=O)C2CCCCC2C(=O)OCC(F)(F)C(F)F)s1 (stereo unspecified)	none
Cc1cc(Cl)ccc1OC(C)C(=O)Nc1ccc(S(=O)(=O)Nc2cnc3ccccc3n2)cc1 (stereo unspecified)	JMJD2E inh inconclusive, Tau ThT inhib inconclusive
Cc1ccc2oc(C(=O)Nc3ccc(S(=O)(=O)Nc4nc(C)cc(C)n4)cc3)cc(=O)c2c1	TexasRed fluor 32µM[quencher] (no result: JMJD2E inh)
Cc1ccc(/C=C/C(=O)Nc2ccc(N(C)C)cc2)o1	Tau ThT inhib 8.91µM
O=c1n(Cc2ccc(F)cc2)c2ccccc2c2nc(-c3ccccc3)nn12	none (no result: JMJD2E inh)
Cn1cccc1CC(=O)N/N=C/C(Cl)=C/c1ccccc1	JMJD2E inh inconclusive, Tau ThT inhib inconclusive
